Results from the supplement of paper PMC11417369.
Over roughly 25,000 sequences, “ln(normalized median fluorescence intensity)” has its median near 6.7; the highest 2% begin near 10. What follows is part of a selection rich in the highest values, with near analogues and random picks from the rest.

The sequences below were run on PfHDP1 homeodomain (GST-tagged) (assay: gcPBM binding intensity (ln(normalized median fluorescence intensity)); higher = stronger DNA binding).
How it was run: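 For binding intensity, the highest Masliner-normalised natural-log median intensity across replicate spots of either probe orientation was taken. Protein bound to the array was stained with Alexa488 anti-GST antibody and scanned at 488 nm. The protein, GST-tagged P. falciparum DNA-binding domains from E. coli at about 25 μg on average, had been applied for 1 h to an Agilent 4 × 180k array of primer-extended double-stranded 36-bp intergenic genomic probes and negative controls.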

Sequence | gcPBM binding intensity (ln)
TTTTTGAGTGCACATACACACAGACATACATTTAAA [CACACA_site5813] | 10.4
ATCTTTCATCTACCAAGTACAAATTACTTTTTTTTT [XGTACX_site7001] | 6.79
CATTATGTTGTAAATACACACATACATATACATACA [CACACA_site8143] | 6.76
AAATATATCATACAAAGTACTTGGAATTAATATATA [XGTACX_site8907] | 6.3
GGCTTTTTTTAATATGCACACATATATTTTATATAT [CACACA_site8647] | 10.2
AAATCGTGCACGGACACATGCAGTAGCCGAGAATTA [TGCATGCA_site733] | 11.1
AAATAGTTGTTATGGGTGCAAACCACATATATATAA [GTGCAC_site9428] | 8.79
ATATAAATACGGTGTGCACACACATAATATATATAT [CACACA_site2271] | 11.1
GATTCATCTAAACACCGTACATATTATATATATATA [XGTACX_site6030] | 8.65
GCATATGTTTATTGCACACACCAAAAAGAAAACATA [CACACA_site4384] | 10.5
ATACATCAAGGACACACACACACACCCACACCCACA [CACACA_site8013] | 6.71
TATAAAAAAATAAAAGGAATATACTTGCAAAGGGTA [CACACA_negctrl_site1438] | 8.14
AAAAAATAATAAATCACACATATTATATATATATAT [CACACA_site5838] | 8.94
ATTTATAAAATTAATGCACACATCAGCATTTATAAA [CACACA_site1025] | 10.6
TATAAAATAAATTGTGCACACATATTTATAAATATG [CACACA_site2330] | 10.5
CACTTAAAAAAAATACGTACACATATATATATATAT [XGTACX_site2054] | 9.39
AAGATTAAAAATTGCACACAAAAATATATTTTCTAT [CACACA_site1305] | 9.78
AACCATAAATAATTATGTACTAAAAAAAATATATAT [XGTACX_site3415] | 6.7
ATCATTTTTAAAGGAACACACAAAAAAAATTAAAAT [CACACA_site4878] | 6.76
TTGTTGTGTATTATCGTGCACATAATATAAAAGATT | 10.5
ACATATGAAAAATATGCATGCAAATATTATTTAACA [TGCATGCA_site802] | 7.03
CTATTTTATATGTGCACACATATACTCAGACAAATA [CACACA_site4761] | 10.6
TACAGATATTATTGCACACATATAAAATACCCCCAA [CACACA_site6014] | 10.4
GGTATAATAATATATAGTACACACAAAAATGGAAGT [XGTACX_site7058] | 7.5

Sequence | gcPBM binding intensity (ln)
TTTTAAATATGCCATACACACTACTCTATAATAAAT [CACACA_site6987] | 6.56
TAGAAGCATCATTTTACACACATGCAAATGTAAACT [CACACA_site6973] | 6.66
TTTTTTTCAATATTTGCACACGATTAAAATATTTAA [CACACA_site5266] | 10.6
TAATTTCCTTAAGAATGTACTTACATTTTATTATTT [XGTACX_site5998] | 6.02
GATATATAATATAATACACACATTTTATGAATGTAA [CACACA_site24] | 6.54
GTAAAATTTCGGATTTGTACACATGGCTATGAAAAA [XGTACX_site939] | 6.57
ATAATATTATGTGTGAATATATCTTTAAAAAGGATA [GTGCAC_negctrl_site15] | 6.33
CATATATAAATATGTATGCACTTTAACAAAATGTAT | 7.25
AAATAATATAAATACACACACACATATATAAATACA [CACACA_site4465] | 7.06
TTTGTTTTATCTTATATGCACACGATAAAAAAAAAA [CACACA_site2673] | 9.69
CAACATTAATATAAAGCACACATATATATAATATAT [CACACA_site8064] | 6.39
TGCCCTAACCATACTACACACACTGCTCAAAATAGT [CACACA_site2219] | 7.09
TCAACAAATAAACTTTGTACATATATACAAAATATA [XGTACX_site4447] | 6.27
TAAGAATAATGACATAGTACAATTTAATAGATCTAA [XGTACX_site3670] | 6.01
TTTTAATTGTTTATTTGTACATATGTTTAATTATAT [XGTACX_site571] | 6.79
TTTTTTTTTTTTTTTGCACACATTTTAATTATTTTT [CACACA_site341] | 9.27
AGATAAAAAAAGTACACACACACATATATATATATA [CACACA_site3072] | 9.22
ATGAAAATTTATATTGCACACATAGGGAATAAAAAA [CACACA_site8667] | 10.4
TGATTCACTATAGTAGTGCATATTATATATATATAT [GTGCAC_site9975] | 9.23
TTTATTGCTCTATATGCACACCTTAATTCTTCATTT [CACACA_site8682] | 11.1
TTTTATTTTTTATTTGCACACAATATGTAAAAAAAT [CACACA_site2927] | 10.6
TTCCTCTTAATATGTGCACACTAAATTATAACATAA [CACACA_site3260] | 11.1
ATAATATAAATATACACACACACATATATATATATA [CACACA_site2905] | 9.28
TTATGGAAAAATATAACACACAATGATTTTTTATAA [CACACA_site1831] | 6.33

Sequence | gcPBM binding intensity (ln)
ATTTATATTAAAAGTGTGCACTTTTTTTTTTTTTTT | 8.1
TATATATATATATATATTAATAATTAATATAAAAGA [XGTACX_negctrl_site32] | 9
AAAAAATATATTTGCACACTCAAAAAAAAAAAAAAA [CACACA_site859] | 10.3
TATATATATATATTCACACATAAAAATAAAATAAAA [CACACA_site4774] | 8.8
CTTTTTTTAATGATAACACACATGTTGTGCATAGAC [CACACA_site3270] | 10.7
TTATTATGTATATATGCACACAATACCCAAAACAAC [CACACA_site80] | 9.84
CATATATATATATATACACACATATATATTTTCTTT [CACACA_site1457] | 7.04
TATGTATGTTAGTGTGCACACATAAATATTATATAT [CACACA_site9121] | 11.1
ATATATTTGATAAGAGTGCACAAATACATACATACA [GTGCAC_site9704] | 9.65
TTTTTAATATATTAGGTGCACAATAATACACTTTAT | 10.3
TTGTATTGTATATGCACACATAGAACACTTTTTTTT [CACACA_site4133] | 8.44
ATAATGTATATTATTGCACACATATATAAAATTATG [CACACA_site8280] | 10.5
TATTTTATCATTTGCACACGCACACCGACATAAAAA [CACACA_site4348] | 10.6
AAACAATAAAAGATTACACACATATATAGCATATAT [CACACA_site1698] | 6.82
CATATACAGAAACACACACACACATAAATAAATATA [CACACA_site1343] | 6.84
CCTTATACGATATTATGTACGCATATGTGCATTTTT [XGTACX_site1570] | 10.9
TTGTACATCTTTTGCACACGTAATGTTATTAAAATA [CACACA_site4827] | 10.7
GTTTTATTTATTTCATGTACACAAAAAAGGTTTTAA [XGTACX_site6525] | 6.97
ATAAAATAATCTTATGCACACCAAAAATTTATATAA [CACACA_site8332] | 10.4
AATATTTATTTTTTTGCACACATATTTTACATTTTA [CACACA_site3182] | 10.3
TGTGCTCAAAATTATGCACACACCTAAAATTAATTT [CACACA_site8950] | 10.7
AACGTTCAATTTAAATGTACAAATGTATTTAAATAT [XGTACX_site315] | 6.38
TCGTACTTGTATTATGCACACATATAATTAAACATA [CACACA_site9089] | 10.5
TGTGTCAAATAATTAATGTCATATATATTTTGTATA [CACACA_negctrl_site1479] | 6.11

Sequence | gcPBM binding intensity (ln)
ATAATACATATAGAAGGTACACTATTATTTTCCTGA [XGTACX_site903] | 6.13
TTATATGTTTTGTGTACACAATTTATTAAATTAATA [CACACA_site5645] | 8.03
AAAATATATTCAACTTGTACATATATATATATATAT [XGTACX_site7629] | 9.4
TTTTTAAAATTTTTAAAAATATTATGTTAAATATAT [CACACA_negctrl_site415] | 6.29
TTTTTATATTTCAACATATCACAATTTTATATATCT [CACACA_negctrl_site178] | 6.43
TGTGCACATAATTAGTGTACATTTTTTATTTAGACA [XGTACX_site317] | 10.1
TAATAAAAAAAGTGCACACACATAATATTTATATAT [CACACA_site7548] | 8.75
CAGAATAATTTTATCGGTACACACTGTATGCATAAT [XGTACX_site736] | 6.88
TATAATAATAATGATAGTACGTATGAGTTCAAGAAA [XGTACX_site4918] | 6.34
TTAAAAAAGAATTGTGCACACACAAAAAATGTTCAT [CACACA_site1102] | 10.6
TTAATTATATTATGCACACACAATTGGAAAAAAAAT [CACACA_site1958] | 10.2
AAAAAAATCTCCAGTGTGCACAATCACATAATATAT [GTGCAC_site9833] | 10.8
CTCTTGTCATTTTGCACACACACATGTATAGGTTAT [CACACA_site3057] | 11.1
AAAAAAAAATACAAAATAGCAATAAATACACAAACG [GTGCAC_negctrl_site707] | 7.12
ACTAGACAAAATATAATGCACACTATTATTTTTATT [CACACA_site2726] | 10.6
TTTTTTAAATTTAAAGTGCATTATTATATATTTGTA | 8.5
GAAATAATAAATTAAAAATCGTTTATAACATTTAAC [CACACA_negctrl_site425] | 6.21
TATATATTGATATGCACACCTATGTATTGATGTATA [CACACA_site1073] | 10
GTATGTATATATATATGTACATACTGTTTATCGTTA [XGTACX_site6168] | 6.4
TTATGTCATAAATGCACACATATATATATACATATA [CACACA_site1588] | 10.5
TATAATATTTGGTGCACACAAATTAACAACTGTTTA [CACACA_site3742] | 10.8
TTTATTTTAACTTGTTCACACATTTGAATAAATAAA [CACACA_site5064] | 6.3
